Measurements published in PubChem BioAssay (NCATS).
Results filed as inconclusive are left out. Active and inactive are the calls of the source. Calls come from the whole dose curve.

How the values were obtained:
[1] = Primary qHTS for inhibitors of SARS-S pseudo-typed particle cell entry (AID 1479145); settings: outcome: dose series up to 57.1 µM unless noted; note: nearly all actives have a fitted effect of over 45% in size
[2] = Primary qHTS for Huh7 cytotoxicity: counterscreen for inhibitors of MERS-S pseudotyped particle cell entry (AID 1479147); settings: outcome: dose series up to 57.1 µM unless noted
[3] = Primary qHTS for inhibitors of MERS-S pseudo-typed particle cell entry (AID 1479149); settings: outcome: dose series up to 57.1 µM unless noted; note: nearly all actives have a fitted effect of over 60% in size
[4] = Primary qHTS for Vero E6 cytotoxicity: counterscreen for inhibitors of SARS-S pseudo-typed particle cell entry (AID 1479150); settings: outcome: dose series up to 57.1 µM unless noted
[5] = Confirmatory qHTS for VERO E6 Cytotoxicity Assay: Counterscreen for SARS-CoV-2 CPE Assay (AID 1508605); note: series mostly up to about 20 µM; nearly all actives have a fitted effect of over 60% in size
[6] = Cytotoxicity counterscreen for inhibitors of SARS-CoV-2 cell entry (AID 1645845); settings: outcome: dose series up to 57.1 µM unless noted; note: nearly all actives have a fitted effect of over 50% in size
Procedure, shortened: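 48 h compound treatment (after 1 h preincubation), HEK293-ACE2 cells, 37 C/5% CO2; ATP luminescence endpoint; normalized to cell wells and media blanks.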

Measured: Potency

CC(C)(C)c1ccc(CN2CCN(C(c3ccccc3)c3ccc(Cl)cc3)CC2)cc1 (stereo not given)
not listed: [6]
inactive: all other assays above

CC(C)C(=O)OCC(=O)[C@@]12OC(C3CCCCC3)O[C@@H]1C[C@H]1[C@@H]3CCC4=CC(=O)C=C[C@]4(C)[C@H]3[C@@H](O)C[C@@]12C (stereo not given in full)
not listed: [5]
inactive: all other assays above

COc1ccc(/C=C/C(=O)OCCC(C)C)cc1
not listed: [5]
inactive: all other assays above

COc1ccc(CCNCC(O)COc2cccc(C)c2)cc1OC (stereo not given)
not listed: [5]
inactive: all other assays above

O=C(O)CCSC[C@H]1O[C@@H]2O[C@H]3[C@H](O)[C@@H](O)[C@@H](O[C@H]4[C@H](O)[C@@H](O)[C@@H](O[C@H]5[C@H](O)[C@@H](O)[C@@H](O[C@H]6[C@H](O)[C@@H](O)[C@@H](O[C@H]7[C@H](O)[C@@H](O)[C@@H](O[C@H]8[C@H](O)[C@@H](O)[C@@H](O[C@H]9[C@H](O)[C@@H](O)[C@@H](O[C@H]1[C@H](O)[C@H]2O)O[C@@H]9CSCCC(=O)O)O[C@@H]8CSCCC(=O)O)O[C@@H]7CSCCC(=O)O)O[C@@H]6CSCCC(=O)O)O[C@@H]5CSCCC(=O)O)O[C@@H]4CSCCC(=O)O)O[C@@H]3CSCCC(=O)O
not listed: [5]
inactive: all other assays above

C[N+]1(C)[C@@H]2CC(OC(=O)C(O)(c3cccs3)c3cccs3)C[C@H]1[C@H]1O[C@@H]12 (stereo not given in full)
not listed: [5]
inactive: all other assays above

CCO/N=C(\C(=O)N[C@@H]1C(=O)N2C(C(=O)O)=C(Sc3nc(-c4cc[n+](C)cc4)cs3)CS[C@H]12)c1nsc(NP(=O)(O)O)n1
not listed: [5]
inactive: all other assays above

O=S(=O)(O)CCCS(=O)(=O)O
not listed: [5]
inactive: all other assays above

O=C(O)CSc1nnc(Br)n1-c1ccc(C2CC2)c2ccccc12
not listed: [5]
inactive: all other assays above

O=c1[nH]cnc2c([C@@H]3N[C@H](CO)[C@@H](O)[C@H]3O)c[nH]c12
not listed: [5]
inactive: all other assays above

NS(=O)(=O)c1ccc(-n2nc(C(F)(F)F)cc2-c2ccc(F)cc2)cc1
not listed: [5]
inactive: all other assays above

CC(CCc1ccc(O)cc1)NCC(O)c1ccc(O)cc1 (stereo not given)
not listed: [5]
inactive: all other assays above

CS(=O)(=O)OCC(O)C(O)COS(C)(=O)=O (stereo not given)
not listed: [5]
inactive: all other assays above

CCCCCCCCCCCCCCCC(=O)OC[C@@H](O)[C@H]1OC[C@H](O)[C@H]1O
not listed: [5]
inactive: all other assays above

CN=C(NC)NCc1ccccc1
not listed: [5]
inactive: all other assays above

CO/N=C(\C(=O)N[C@@H]1C(=O)N2C(C(=O)O)=C(Cn3ccc(=N)n3CCO)CS[C@H]12)c1csc(N)n1
not listed: [5]
inactive: all other assays above

O=C(OCCN(CCO)CCO)c1ccccc1O
not listed: [5]
inactive: all other assays above

CCNC(=O)CCC/C=C\C[C@@H]1[C@@H](/C=C/[C@@H](O)CCc2ccccc2)[C@H](O)C[C@@H]1O
not listed: [5]
inactive: all other assays above

CC(C)[C@@H](C)/C=C/[C@@H](C)[C@H]1CC[C@H]2/C(=C/C=C3\C[C@@H](O)CC[C@@H]3C)CCC[C@]12C
not listed: [5]
inactive: all other assays above

CCc1ccc(Nc2c(F)c(F)cc(F)c2F)c(CC(=O)O)c1
not listed: [5]
inactive: all other assays above

CC1(C)S[C@@H]2[C@H](NC(=O)C(C(=O)O)c3ccsc3)C(=O)N2[C@H]1C(=O)O (stereo not given in full)
not listed: [5]
inactive: all other assays above

FC(F)(F)C(F)(F)C(F)(F)C(F)(F)C(F)(F)C(F)(F)F
not listed: [5]
inactive: all other assays above

CCCCCCCCCCCCCCCC(=O)OC1CCCn2c1nc(C)c(CCN1CCC(c3noc4cc(F)ccc34)CC1)c2=O (stereo not given)
not listed: [5]
inactive: all other assays above

CC1(C)S[C@@H]2[C@H](NC(=O)[C@H](NC(=O)N3CCNC3=O)c3ccccc3)C(=O)N2C1C(=O)O (stereo not given in full)
not listed: [5]
inactive: all other assays above

CCC(CC)[C@H](NC(C)=O)[C@@H]1[C@H](O)[C@@H](C(=O)O)C[C@H]1N=C(N)N
inactive: [1] inactive [at 0.573 µM] | [2] inactive [at 0.573 µM] | [3] inactive [at 0.573 µM] | [4] inactive [at 0.573 µM] | [6] inactive [at 0.702 µM]

CCCCC(=O)O[C@]1(C(=O)COC(C)=O)CC[C@H]2[C@@H]3CCC4=CC(=O)C=C[C@]4(C)[C@H]3[C@@H](O)C[C@@]21C
not listed: [5]
inactive: all other assays above
